Assay results: PubChem BioAssay AID1159580 (chemical genetic matrix, 2015)
Hit rate of the full screen: of about 5,500 compounds, about 2,000 (36%) were called active. Inconclusive results (about 18%) are left out. Cut-off read from the data, not from the text of the source: active = normalized growth mostly below about 0.91 (no sharp cut-off); inconclusive = no clear call, values can overlap the other calls; inactive = mostly above about 0.92. Some of the results follow.

Assay: chemical genetic growth profiling, strain panel (AID 1159580);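 note: tested at 20 µM; growth read once vehicle control cultures reached saturation at 30 °C; 1 = growth at the plate median or of vehicle wells; lower values mean less growth of the strain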
Details: S. cerevisiae deletion strains, growth OD

Measured: normalized growth

O=C(CCCN1CCC(O)(c2ccc(Cl)cc2)CC1)c1ccc(F)cc1
active: locus YJR075W, strain HOC1, hits give low values 0.819 | locus YKR001C, strain vps1, hits give low values 0.247 | locus YLR027C, strain aat2, hits give low values 0.911 | locus YLR039C, strain RIC1, hits give low values 1.39 [resistant] | locus YLR058C, strain SHM2, hits give low values 0.746 | locus YLR268W, strain sec22, hits give low values 0.794 | locus YLR320W, strain mms22, hits give low values 0.49 | locus YLR330W, strain CHS5, hits give low values 0.849 | locus YLR342W, strain FKS1 (second series), hits give low values 0.726 | locus YLR357W, strain rsc2, hits give low values 1.19 [resistant] | locus YLR418C, strain cdc73, hits give low values 0.496 | locus YML016C, strain PPZ1, hits give low values 0.915 | locus YML032C, strain rad52, hits give low values 0.82 | locus YMR058W, strain fet3, hits give low values 0.821 | locus YMR125W, strain sto1, hits give low values 0.876 | locus YMR223W, strain ubp8, hits give low values 0.8 | locus YMR307W, strain GAS1, hits give low values 0.526 | locus YNL067W, strain RPL9B, hits give low values 0.844
inactive: locus YJR043C, strain POL32, hits give low values 0.93 | locus YJR066W, strain TOR1, hits give low values 0.939 | locus YKL009W, strain mrt4, hits give low values 0.963 | locus YKL068W, hits give low values 1.02 | locus YKL085W, strain MDH1 (second series), hits give low values 1.02 | locus YKL085W, strain MDH1, hits give low values 1.02 | locus YKL160W, strain elf1, hits give low values 0.904 | locus YKR026C, strain gcn3, hits give low values 1.03 | locus YKR091W, strain srl3, hits give low values 1.03 | locus YLL001W, strain dnm1, hits give low values 0.958 | locus YLL026W, hits give low values 0.947 | locus YLL041C, strain sdh2, hits give low values 1.02 | locus YLR102C, strain apc9, hits give low values 1.02 | locus YLR113W, strain HOG1, hits give low values 1.03 | locus YLR221C, strain rsa3, hits give low values 0.923 | locus YLR258W, strain gsy2, hits give low values 0.938 | locus YLR262C, strain YPT6 (second series), hits give low values 0.893 | locus YLR262C, strain YPT6, hits give low values 1.37 | locus YLR342W, strain FKS1, hits give low values 1.01 | locus YLR370C, strain arc18, hits give low values 0.965 | locus YLR371W, strain rom2, hits give low values 1 | locus YLR384C, strain iki3, hits give low values 0.999 | locus YML120C, strain ndi1, hits give low values 0.932 | locus YML124C, strain tub3, hits give low values 0.994 | locus YMR078C, strain ctf18, hits give low values 1.01 | locus YMR129W, hits give low values 1.03 | locus YMR205C, strain PFK2, hits give low values 0.949 | locus YMR231W, strain pep5, hits give low values 1.01 | locus YMR263W, strain SAP30, hits give low values 0.996
